# Screening results (PubChem BioAssay)
# MenB inh = blocks the Mycobacterium tuberculosis MenB enzyme | P9WNP5 | MenB enzyme assay, absorbance read-out | inhibition, % (test concentration not listed) | hit rate 0.43% among 100,000; in the data active = inhibition above about 21%, passing the limit was not always enough
# PV pol inh = inhibitors of poliovirus RNA polymerase binding and polymerization; P03300; poliovirus polymerase elongation, fluorescence polarization; active compounds read low; % elongation, % (compound at 16.7 µg/mL); hit rate 0.66% among 150,000; in the data active = % elongation below about 90%
# Target sequence (P03300 1749-2209 limits assumed): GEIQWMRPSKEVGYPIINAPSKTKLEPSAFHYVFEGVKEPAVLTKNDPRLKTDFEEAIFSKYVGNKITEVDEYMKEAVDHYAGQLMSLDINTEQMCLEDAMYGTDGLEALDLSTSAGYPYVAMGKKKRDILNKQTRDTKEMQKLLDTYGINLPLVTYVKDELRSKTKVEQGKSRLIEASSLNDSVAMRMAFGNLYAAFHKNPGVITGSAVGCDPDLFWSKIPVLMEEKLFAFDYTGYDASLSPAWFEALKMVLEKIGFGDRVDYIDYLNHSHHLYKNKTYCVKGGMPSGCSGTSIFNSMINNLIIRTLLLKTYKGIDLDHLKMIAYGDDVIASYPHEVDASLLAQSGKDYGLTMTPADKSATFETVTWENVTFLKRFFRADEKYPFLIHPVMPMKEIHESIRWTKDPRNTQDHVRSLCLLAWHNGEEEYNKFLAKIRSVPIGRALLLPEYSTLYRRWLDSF
# MbtI inh = MbtI salicylate synthase inhibition; hit rate 0.89% among 100,000; P9WFX0; purified MbtI enzyme, fluorescence intensity read-out; inhibition, % (concentration not given with the values); in the data active = inhibition mostly above about 56%, no sharp cut-off; inactive = mostly below about 77%
# * marks the source's active call; other numbers are inactive results; x = no result shown; ! = not active in a repeat. Only some compounds are listed: those with a hit (about 1.5% of all), similar ones and a draw of the others.
SMILES,MenB inh,PV pol inh,MbtI inh
O=C(c1cnoc1)c1cc(Cl)cc(Cl)c1O,x,101,-29
NC(=O)Cc1csc(N)n1,-2,99,8
CC(c1n[nH]c(=S)n1-c1ccccc1)N(C)C (stereo unspecified),-11,102,23
O=C(Nc1sc2c(c1C(=O)N1CCCCC1)CCCC2)c1ccco1,-60,104,-2
O=C(Cn1cnc2ccccc21)N/N=C/c1sc(N2CCCCC2)nc1-c1cccs1,-44,118,6
COc1cccc(CNC(=O)c2cnn(-c3cccc(F)c3)c2-n2cccc2)c1OC,-45,101,10
CCC(C)N(CC)C(=O)C1C(=O)CC(C)(C)CC1=O (stereo unspecified),16,99,9
Cc1ccc(NC(=O)COc2cccc3c2CCN(Cc2cccnc2)C3=O)c(C)c1,-14,99,-3
CCCNC(=O)NC1CCC(CC)CC1 (stereo unspecified),-7,105,-21
COc1ccc(Nc2nnc(SCC#N)s2)cc1,-13,121,12
COc1ccc(CC(=O)n2[nH]c(=O)cc(C)c2=O)cc1OC,0,99,56*
Clc1nc(Cl)nc(NNc2nc(Cl)nc(Cl)n2)n1,34*,100,-10
O=C(CSc1ncnc2sccc12)c1ccc(S(=O)(=O)N2CCCC2)cc1,15,109,18
O=S(=O)(c1ccc(I)cc1)N1CCCCCC1,-19,102,1
Cc1cccc(NC(N)=S)c1,-24,100,-14
CC(=O)Oc1ccc(-c2ccc(C(=O)O)cc2)cc1Cl,x,100,85*
COc1ccc(C/C(C)=N/NC(=O)c2cccs2)cc1,-42,98,13
N#CC1=C(SCc2ccccc2)SC(CO)NC1=O (stereo unspecified),38*,100,11
Oc1ccc(C(=S)N2CCN(c3cccc(Cl)c3)CC2)cc1,-40,102,59*
O=C(COc1ccccc1)NN=C1CCCCC1,-9,102,5
CC(C)(C)OC(=O)N/N=C\c1cccs1,-6,102,19
COc1ccc(CCN2COc3ccc4c5c(oc4c3C2)C(=O)c2ccccc2C5=O)cc1OC,-13,98,2
CC(C)n1c(=S)[nH]c2c1c(=O)[nH]c(=O)n2C,0,101,102*!
CN1C(=O)/C(=C/c2ccc(I)o2)C(=O)NC1=S,-116,95,83*
C=CCn1c(C)cc(C(=O)CN2NS(=O)(=O)c3ccccc3C2=O)c1C,6,102,-26
SMILES,MenB inh,PV pol inh,MbtI inh
c1csc(-c2nc(-n3ccnc3)c3ccccc3n2)c1,0,101,-22
CCn1cc2c(n1)-c1c(oc(C(=O)Nc3ccc(Br)cc3F)c1C)CC2,x,53*,x
CCn1nc(C(=O)NC2CCCc3ccccc32)c2ccccc2c1=O (stereo unspecified),-21,105,-8
CCCNc1nc(Cl)nc(Cl)n1,-56,101,-2
CC1Cc2ccccc2N1C(=O)COc1ncnc2ccc(Br)cc12 (stereo unspecified),17,101,6
CC(=O)Nc1sc2c(c1CN(C)C)CCCC2,-13,107,-6
COc1ccc(NC(=O)c2nc(S(C)(=O)=O)ncc2Cl)cc1Cl,-9,102,88*
CCCCN1CN(CCc2cccc(Cl)c2)Cn2c1nc1ccccc12,1,102,11
COc1ccc2[nH]c(=O)c(CN(C3CCCC3)S(=O)(=O)c3cccc4nsnc34)cc2c1,18,101,-3
Cc1ccc(C(=O)NC(C(C)C)C(C)C)cc1,-11,100,-16
COc1ccccc1NC(=O)CC(=O)Nc1ccccc1OC,x,103,-9
CC(=O)NC1CCC(C(=O)O)(c2ccccc2)C1 (stereo unspecified),4,101,x
CC1(O)C2C3CC4C5C3C1C5C1(OCCO1)C42 (stereo unspecified),2,100,-3
CCn1c(=O)c2c(n(Cc3ccccc3)c1=O)NC1=C(C(=O)CCC1)C2c1ccc(OC)cc1 (stereo unspecified),-10,96,-9
COc1ccc(OC)c(CNC(=O)Nc2cn(CC(C)C)c(=O)c3ccccc23)c1,x,25*,x
C(=Nc1cnc2ccc3ccccc3c2c1)c1ccco1,x,103,-2
CC1Sc2nnc(C(C)(C)C)n2N=C1c1ccc(Cl)cc1 (stereo unspecified),-1,76*,92
Cc1[nH]c(=S)sc1CC(=O)NC1CCCCC1C (stereo unspecified),-2,98,84*
CCOc1cc(S(=O)(=O)NCc2ccc(OC)cc2)c(OCC)cc1-n1cnnn1,23,102,48
CCOc1ccccc1NC(=O)COC(=O)c1cc(Cl)ccc1Cl,x,102,-6
O=c1c(=S)[nH]ccn1-c1ccccc1,1,100,93*
CC1CCN(C(=O)CN(CCc2ccccc2)S(C)(=O)=O)CC1,-40,106,-8
O=C(CC1(c2ccc(Cl)cc2)C(=O)c2ccccc2C1=O)N1CCOCC1,-35,104,-8
COc1ccc(/C=N/n2cn[nH]c2=S)cc1OC,-27,104,-13
CC(=O)NCCc1ccc(C(=O)CSc2nnc3n2CCCCC3)cc1,-10,104,6
SMILES,MenB inh,PV pol inh,MbtI inh
O=C(Oc1ccccc1-c1nnco1)c1ccc(C(F)(F)F)cc1,-80,105,-104
O=C(COC(=O)C1c2ccccc2Oc2ccccc21)NCc1ccco1,-22,103,3
CC(C)(C)NC(=O)Cc1ccccc1,38*,102,-16
O=C1C=C/C(=N/N(Cc2ccccc2)c2ccccc2)O1,1,101,90*
C=CCn1c(C)c(/C=C/C2=CCN(C)CC2)c2ccccc21,-168,78,79
C1CCN(SN2CCCCC2)CC1,-67,78*,x
CC(C)Cn1cc(NC(=O)NCc2ccccc2Cl)c2ccccc2c1=O,x,41*,x
Cc1cc(C)c2c(=O)n(C(=O)c3cccs3)sc2n1,16,121,100*
Cn1ccnc1P(=S)(c1nccn1C)N1CCOCC1,-1,80*,87*
Oc1c(C(c2ccncc2)N2CCCC2)ccc2cccnc12 (stereo unspecified),-16,106,43
CSc1nsc(NC(=O)Nc2ccccc2C(F)(F)F)n1,3,102,1
COc1ccccc1N1CCN(CCC(=O)O)CC1,-56,104,-8
CCOC(=O)CN1C(=O)S/C(=C/c2ccc(OCC(N)=O)c(OCC)c2)C1=O,-19,99,-10
CNC(=S)N/N=C(\C)c1ccc(N2CCCCCC2)cc1,-65,100,-3
Cc1cc(Nc2cccc(C(F)(F)F)c2)nc2ccc(NC(=O)Cc3cccs3)cc12,-26,100,96
COC(=O)C1=C(C)NC(=O)/C1=C\c1ccc(C(=O)OC)cc1,-16,109,x
C=CC1OC2CCCCC2C2=CCCCC21 (stereo unspecified),-76,102,0
Cc1csc(CC(N)=S)n1,-56,102,98*
S=c1cc(-c2ccccc2)[nH]c(=S)[nH]1,-162,98,86*
CCCN1CCCc2cc(CN)ccc21,-77,26*,31
Nc1cccc(C2=NCCN2)c1,2,104,x
CN(N)P(=O)(c1ccccc1)c1ccccc1,-14,105,x
CCOc1ccc(S(=O)(=O)c2cn(Cc3ccc(C)cc3)c3ccc(OC)cc3c2=O)cc1,x,90*,x
CCC1(c2csc(Nc3ccccc3C)n2)CCC(=O)O1 (stereo unspecified),-23,102,20
